This is part of a sample that, as a whole, favours compounds with a hit. Of some 83,000 tested, about 20% had one in any assay.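 Testing used 96-well plates and a 48-hour single-concentration exposure. Example: -40 means 40% of the starting cells died.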 Values without a mark were called inactive. Activity calls are given as the source filed them. Rule for the calls: active = growth percent below 10; inactive = the rest.
Experiments:
Experiment in all cases: NCI-60 one-dose screen, 48 h (100 = growth as untreated, 0 = no growth, -100 = all killed)
Settings in all cases: 10 µM unless noted
RPMI-8226 leukemia = test system: RPMI-8226 leukemia
OVCAR-8 ovarian = test system: OVCAR-8 ovarian
OVCAR-5 ovarian = test system: OVCAR-5 ovarian
IGROV1 ovarian = test system: IGROV1 ovarian
OVCAR-3 ovarian = test system: OVCAR-3 ovarian
HS 578T breast = test system: HS 578T breast
NCI/ADR-RES ovarian = test system: NCI/ADR-RES ovarian
T-47D breast = test system: T-47D breast
SK-OV-3 ovarian = test system: SK-OV-3 ovarian
OVCAR-4 ovarian = test system: OVCAR-4 ovarian

| SMILES | growth (RPMI-8226 leukemia) | growth (OVCAR-8 ovarian) | growth (OVCAR-5 ovarian) | growth (IGROV1 ovarian) | growth (OVCAR-3 ovarian) | growth (HS 578T breast) | growth (NCI/ADR-RES ovarian) | growth (T-47D breast) | growth (SK-OV-3 ovarian) | growth (OVCAR-4 ovarian) |
| --- | --- | --- | --- | --- | --- | --- | --- | --- | --- | --- |
| COc1ccc2occ(C3=C(c4c[nH]c5ccccc45)C(=O)NC3=O)c2c1 | 53% | 63.9% | 68.6% | 41.5% | 26.8% | 33.9% | 20.5% | 57% |  |  |
| O=C(Nc1ccc(Cl)cc1)N1CCN(c2ccc3nncn3n2)CC1 | -20.9% (active) | 30.5% | 87.2% | 72.3% | -7.82% (active) | -40.7% (active) | 63.2% | -54.9% (active) | -3.29% (active) |  |
| O=C(Nc1ccc(Br)cc1F)c1cc(I)ccc1O | -8.84% (active) | 9.66% (active) | 24.2% |  | 4.89% (active) | 7.43% (active) | 4.84% (active) | -14% (active) | -10.4% (active) |  |
| CCN(CC)c1cc(C)c2cc(NC(=O)c3cccc(OC)c3)ccc2n1 | 7.5% (active) | 74.8% | 98.3% | 98.4% |  | 58.3% | 80.5% | 70.8% | 104% |  |
| C=C(C)CCC(C)N1CCC(N2CCC(C(=O)NCCc3ccccc3)CC2)CC1 (stereo not drawn) | 4.75% (active) | 75.6% | 92.2% |  | -15.2% (active) | 56.6% | 59.9% | 60.9% | 52.9% |  |
| COCCN(C(=O)Cc1cccs1)C(C(=O)NCc1ccc(OC)cc1)c1ccc(C(C)C)cc1 (stereo not drawn) | 93.2% | 80.9% | 106% |  | 51.5% | 76.2% | 73.8% | 87% | 87.5% |  |
| CCOc1cc(Cl)c(C(C)NC(=O)c2cccc(OC)c2)cc1OCC (stereo not drawn) | -6.93% (active) | -19.9% (active) | 30.2% |  | -82.5% (active) | 18% | 1.86% (active) | 13.5% | 35.4% |  |
| N#C/C(=C1\SC(=O)CN1c1ccccc1)c1nc2ccccc2s1 | 83.7% | 94.9% | 103% |  | 87% | 94.3% | 89.2% | 73.6% | 99.1% |  |
| Oc1c(CN2CCN(c3ccccc3F)CC2)cc(Br)c2cccnc12 | -0.421% (active) | -49% (active) | -19.3% (active) | -34.1% (active) | -86% (active) | -10.3% (active) | 23.8% | 14.3% | -8.19% (active) |  |
| CCCC(c1nnnn1C1CCCCC1)N1CCN(C(=O)c2ccco2)CC1 (stereo not drawn) | 28.9% | 86.4% | 89.4% | 69.2% |  | 60.7% | 46.1% | 92.9% | 79.5% |  |
| COc1ccc(N(C)c2nc(N)nc3sc4c(c23)CCCC4)cc1 | 25.3% | 14% | 49.8% | 17.2% | 1.77% (active) | 26.9% | 2.25% (active) | 70.3% | 20.7% |  |
| Nc1nc(-c2cnccn2)nn1-c1nc2ccccc2s1 | 82% | 99.9% | 104% | 100% | 108% | 99.3% | 101% | 96.9% |  |  |
| O=C1/C=C/[C@@H](O)[C@@H]2C[C@@H](O)C[C@H]2/C=C/CCCCO1 | -39.2% (active) | 12.5% | 36.6% |  | -31.3% (active) | 23.3% | 9.26% (active) | -11.1% (active) | 13% |  |
| COc1ccc(CCN2CCC(CN(C)Cc3cnn(-c4ccccc4)c3)CC2)cc1 | 15.6% | 15.3% | 57.4% | 28.9% | 37.4% |  | 12% | 36.4% | 39.2% |  |
| O=C(/C=C/c1ccc(C(F)(F)F)cc1)c1ccc(Nc2nc(NCCO)nc(N3CCOCC3)n2)cc1 | 2.35% (active) | 28.5% | 68.6% | 25.4% | -31.9% (active) | 78.1% | 74.7% | 32.7% |  |  |
| COc1ccccc1CNC(=O)C1c2ccccc2C(=O)N(CC(C)C)C1c1cccs1 (stereo not drawn) | 2.15% (active) | 50.5% | 84.2% | 71.8% | 58% |  | 71.4% | 42.5% | 106% |  |
| CCOC(=O)c1cc2c(n1Cc1cc(OC)c(OC)c(OC)c1)-c1oncc1CCC2 | 16.8% | 16.6% | 56.2% | 33.3% | -22% (active) | 18.2% | 3.55% (active) | 74% | 11.2% |  |

| SMILES | growth (RPMI-8226 leukemia) | growth (OVCAR-8 ovarian) | growth (OVCAR-5 ovarian) | growth (IGROV1 ovarian) | growth (OVCAR-3 ovarian) | growth (HS 578T breast) | growth (NCI/ADR-RES ovarian) | growth (T-47D breast) | growth (SK-OV-3 ovarian) | growth (OVCAR-4 ovarian) |
| --- | --- | --- | --- | --- | --- | --- | --- | --- | --- | --- |
| O=C(N=Nc1c(O)[nH]c2ccccc12)c1oc2ccccc2c1CN1CCN(c2ccccc2)CC1 | 7.75% (active) | 6.9% (active) | 3.76% (active) | -5.86% (active) | -69.9% (active) | 27.3% | -34.9% (active) | -17.7% (active) |  |  |
| O=S1(=O)N(Cc2ccccc2)[C@@H](Cc2ccccc2)[C@H](O)[C@H](O)[C@H](Cc2ccccc2)N1Cc1ccccc1 | -7.2% (active) | 7.06% (active) | 41.1% | 10.3% |  | 19.7% | -7.86% (active) | 7.87% (active) | 6.58% (active) |  |
| COC(=O)C1(C)CCC[C@]2(C)[C@H]3C[C@H]4C(C(C)C)=C[C@]3(CC[C@@H]12)[C@H]1[C@@H]4[C@@H](OCC#CCN2CCOCC2)CC[C@@H]1OCC#CCN1CCOCC1 (stereo partly drawn) | 67.7% | 83.2% | 106% | 70.6% | 86.3% |  | 74.9% | 64.5% |  |  |
| O=C(c1ccccc1)N(C(=S)NCCc1ccc(Cl)cc1)c1ccccc1 | -30.9% (active) |  | 91.2% | 102% | 98% | 112% | 99% | 59.6% | 114% | 96.9% |
| NC(CCc1nc2ccccc2c(=O)[nH]1)C(=O)O (stereo not drawn) | 101% | 104% | 105% |  | 119% | 102% | 110% | 108% |  |  |
| Cc1cc(Br)c(N)c(Br)c1 | 99.5% |  | 100% | 110% | 108% | 109% | 98% | 92.5% | 83.3% | 94.9% |
| COc1cccc(C2=NN3C(C2)c2ccccc2OC3c2ccc(/C=C3\SC(=O)NC3=O)cc2)c1 (stereo not drawn) | 99.4% |  | 108% | 100% | 102% | 96.4% | 111% | 100% | 96.8% | 103% |
| O=C(Nc1ccc(Cl)cc1F)c1cc(I)ccc1O | 3.96% (active) |  | 79.9% | 27.2% | 10.4% | 3.41% (active) | 11.3% | -0.952% (active) | -4.98% (active) | 23.1% |
| COc1ccc(-c2cn3c(C(=O)Nc4ccccc4Cl)c(-c4ccccc4)c4c3n2CCCC4)cc1 | 68.5% |  | 79.8% |  | 84.1% | 114% | 81.7% | 78.9% | 86.4% | 74.6% |
| NC(=O)CSc1nc(-c2ccc(F)cc2)cc(-c2ccco2)n1 | 98.5% | 98.1% |  | 94% |  | 115% | 105% | 64.1% | 102% | 100% |
| Cc1ccc2nc(NC(=O)CSC(=S)N3CCN(c4ccccc4)CC3)sc2c1 | 79.3% |  | 95.6% | -4.12% (active) | 104% | 104% | 88.2% | 85.7% | 111% | 92.7% |
| COc1ccccc1C(=O)O/N=C(\N)Cc1cccc2ccccc12 | 73.4% |  | 95.2% | 86.7% | 4.24% (active) | 97% | 69.8% | 93.3% | 103% | 62.3% |
| CC[C@H](C)[C@@H](C(=O)OC)n1cc(CNC(=O)[C@@H](Cc2ccccc2)NC(=O)OCc2ccccc2)nn1 | 90.1% | 91.3% |  | 92.2% |  | 101% | 94.4% | 107% | 109% | 105% |
| O=C(c1nc2ccccc2[nH]1)C1C(c2ccc([N+](=O)[O-])cc2)C2CC3CCCCC3N2[C@@]12C(=O)Nc1cc(Cl)ccc12 (stereo partly drawn) | 6.29% (active) |  | 46.3% | 24.9% | 29.6% | 54.6% | 29.2% | 28.8% |  | 20.6% |
| CC[C@@H](C)[C@H](NC(=O)Cn1cc(CNC(=O)[C@@H](NC(=O)OCc2ccccc2)C(C)C)nn1)C(=O)O | 106% | 96.2% |  | 113% | 119% | 104% | 105% | 116% | 109% | 111% |
| C1CCN(c2nc(N3CCCCC3)nc(N3CCOCC3)n2)CC1 | 100% |  | 122% | 104% | 118% |  | 103% | 86.2% | 99.6% | 96% |
